# The list is not random: actives were taken first. Their share in the collection is about 6.5%.
# FMDV antiviral – antivirals against foot and mouth disease virus; AID 1159524; 1.2% of 410,000 active; Potency, µM (top dose mostly 57.9 µM), without a hit: top-dose activity change, negative = inhibition, usual class: inhibitors; FMDV antiviral cell-based qHTS; calls by dose curve; tested in HEK293T cells; also: read-out not given here; potency is read from the fitted curve at half-maximal effect; nearly all actives have a fitted effect of over 45% in size
# Vaccinia mCherry – inhibitors of vaccinia virus infection (mCherry reporter signal) | Vaccinia virus mCherry reporter infection, fluorescence | Potency, µM (top dose mostly 36.5 µM), for inactives: at the top dose activity change, negative = inhibition, usual class: inhibitors | 0.63% of 310,000 active; calls by dose curve; tested in A549 cells; also: potency is read from the fitted curve at half-maximal effect; nearly all actives have a fitted effect of over 35% in size
# HCMV inh – blocks human cytomegalovirus replication. 4.5% of 410,000 active. activity change, negative = inhibition, % at 57.5 µM. HFF cells, HCMV-luciferase reporter, 72 h; stronger effect = lower value; in the data active = activity change below about -60%; inconclusive = no clear call, values can overlap the other calls; inactive = above about -39%
#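 Human foreskin fibroblasts infected with luciferase-reporter HCMV at MOI 1 PFU/cell, compounds at two doses. Luciferase measured 72 h post infection; normalized to buffer-only basal and Salinomycin (10uM) controls.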
# LASV entry inh – inhibitors of Lassa virus binding or cell entry. Lassa virus pseudotype entry inhibition, cell reporter. Potency, µM (top dose mostly 37.9 µM), for inactives: at the top dose activity change, negative = inhibition, usual class: inhibitors. 1.2% of 300,000 active; calls by dose curve; tested in HEK293 cells; also: potency is read from the fitted curve at half-maximal effect; nearly all actives have a fitted effect of over 50% in size
# VACV Venus inh – inhibitors of vaccinia virus (Venus reporter). Vaccinia virus Venus reporter expression, fluorescence. Potency, µM (doses to about 36.5 µM), for the others: at the highest dose activity change, negative = inhibition, hits mostly inhibitors. 0.46% of 330,000 active; calls by dose curve; tested in A549 cells; also: potency is read from the fitted curve at half-maximal effect; nearly all actives have a fitted effect of over 30% in size
# Marburg entry inh – blocks Marburg virus binding to or entry into cells; Marburg virus pseudotyped entry inhibition, cell reporter; Potency, µM (top dose mostly 37.8 µM), for inactives: top-dose activity change, negative = inhibition, most hits filed as inhibitors; 1.8% of 300,000 active; calls by dose curve; tested in HEK293 cells; also: potency is read from the fitted curve at half-maximal effect
# * hit, by the source's call; i = inactive; ? = inconclusive; . = no result given; ! = a repeat was not active; [ ] = another dose, or the depositor's remark. % is scaled to controls: 0 for no effect and ±100 for the full control effect.
SMILES,FMDV antiviral,Vaccinia mCherry,HCMV inh,LASV entry inh,VACV Venus inh,Marburg entry inh
O=C(N/N=C1\C[C@@H](O)[C@@H](O)[C@@H]2[C@@H]3C(=O)N(Cc4ccc5c(c4)OCO5)C(=O)[C@@H]3CC[C@H]12)OCc1ccccc1,.,.,.,.,.,-2%[14.2 µM]
COc1ccc(C(=O)/C=C/c2cn(CC(O)CN3CCc4ccccc43)c3ccccc23)cc1OC (centres undefined),?,?,-64*,?,-20%,?
O=C(c1cccc(F)c1F)N1CCOc2ccc(CN3CCC(Oc4cccnc4)CC3)cc2C1,-19%,11%,.,.,-4%,.
CNc1cncc(-c2c(OC)cccc2OC)n1,-5%,-10%,-103*,.,0%,.
COc1ccccc1C1N(c2ccc(Cl)cc2)C(=O)C2CCCN21 (centres undefined),-15%,.,-75*,?,.,4.6µM*
CNC(=S)N(CCc1c(C)[nH]c2ccc(C)cc12)Cc1ccco1,-17%,i,40,-33%,-13%,-40%
COc1ccc(Cl)cc1NC(=O)C1CCN(S(=O)(=O)c2ccc3c(c2)CC(C)N3C(C)=O)CC1 (centres undefined),?,-16%,-63*,-8%[46.1 µM],-8%,.
O=C1N[C@@H](Cc2ccccc2)C(=O)N2[C@@H]3N(S(=O)(=O)c4ccccc4)c4ccccc4[C@]3(Br)C[C@@H]12,0%,?,-28,.,?,.
Oc1cccc2c(CC(O)c3c[nH]c4ccccc34)ccnc12 (centres undefined),.,i,.,.,?,.
N/C(=N\c1nc2c(c(=O)[nH]1)CCC2)Nc1cccc(Cl)c1,-14%,?,-28,-27%,?,6.3µM*
CC(=O)c1ccc(F)c(-c2cc(C)cc3c2OC(CNC(=O)Cc2ccc4c(c2)OCO4)C3)c1 (centres undefined),-8%,-7%,.,.,-7%,.
Cc1ccc(C(CC(=O)Nc2ccc(F)c(Cl)c2)N2Cc3ccccc3C2=O)cc1 (centres undefined),3%,2%,-104*,4%[46.1 µM],-4%,.
O=C(O)C1CCCN1c1ncnc2ccccc12 (centres undefined),.,i,11,-8%,-6%,10%
COc1ccc(S(=O)(=O)N2CCSC2c2ccc(OC)c(OC)c2)cc1 (centres undefined),?,.,-62*,-28%,.,2%
FC(F)(F)c1ccccc1-n1c(-c2ccco2)n[nH]c1=S,14µM*,-3%,?,-4%[46.1 µM],-14%,-8%[46.1 µM]
Fc1ccc(-c2nc(-c3cccs3)[nH]c2-c2ccc(F)cc2)cc1,28µM*,?,76,?,?,?
Cc1ccccc1-n1c(/C=C/c2c(C)[nH]c3ccccc23)nc2ccccc2c1=O,?,?,?,?,-27%[7.34 µM],.
O=C(CN1CCN(c2ccccc2F)CC1)c1c[nH]c2ccc(F)cc12,-17%,.,-24,?,.,12µM*
Cc1cccc(C(=O)NNC(=O)c2ccc(S(=O)(=O)N3CCOCC3)cc2)c1,-3%,-7%,-75*,?,-23%,?
CC(=Nc1ccc(Cl)cc1N)c1c(O)cc(C)oc1=O,.,.,112,.,.,.
CCOC(=O)/C=C/c1ccc2c(c1)S(=O)(=O)N(C1CCCC1)[C@H]2CC(=O)OCC,.,-6%,.,.,-25%,.
Cc1cc(Nc2ccc3c(c2)OCCO3)c2cc(Cl)ccc2n1,40µM*,-27%,-93*,9%,-16%,-26%
COc1ccc([N+](=O)[O-])cc1NC(=O)Nc1ccc(OC)c(OC)c1,35µM*,?,-72*,?,?,?
Cc1cccc(-c2nc3c4ccccc4nc(N4CCN(c5cccc(Cl)c5)CC4)n3n2)c1,-18%,-15%,-62*,.,-9%,?
O=C(CN1CCCCC1)Nc1cc(Cl)ccc1Cl,32%,1%,-7,6%,-3%,14%
SMILES,FMDV antiviral,Vaccinia mCherry,HCMV inh,LASV entry inh,VACV Venus inh,Marburg entry inh
N#CC1CCCc2c1[nH]c1ccc([N+](=O)[O-])cc21 (centres undefined),-18%,i,-32,?,-14%,10µM*
COc1ccccc1CCc1nnc(CCC(=O)NC(C)Cc2ccsc2)o1 (centres undefined),3%,1.1µM*,-28,.,1.8µM*,?
CCCSc1nsc(NC(=O)CC)n1,-1%,i,11,?,-12%,13µM*
CC(C)Cc1nc2cc(NS(=O)(=O)N(C)C)cc(C(=O)N3CCOCC3)c2n1C,26%,-13%,.,.,-5%,.
CC1CCCN(c2cccc3c2S(=O)(=O)N(Cc2cccc(Cl)c2)[C@@H](C)[C@H](c2ccccc2)O3)C1 (some centres undefined),.,.,-10,.,.,.
Cc1[nH]c(-c2ccco2)nc1C(=O)O,6%,.,-111*,14%,.,9%
COc1ccc(C(c2nnnn2Cc2ccccc2)N2CCC(n3c(=O)[nH]c4ccccc43)CC2)cc1 (centres undefined),-22%,-28%,-65*,.,-25%,.
O=C(N[C@@H](Cc1ccccc1)C(O)c1nc2ccccc2[nH]1)c1ccccn1 (some centres undefined),.,.,2,.,.,.
Cc1ccc(Cn2ncc3c(N4CCOCC4)ncnc32)cc1,?,.,-9,4%,.,-19%
Nc1nc2[nH]cc(CCc3ccc(C(=O)N[C@@H](CCC(=O)O)C(=O)O)cc3)c2c(=O)[nH]1,.,?,.,.,-12%,.
CCNc1nc(-c2sc(NC(=O)C(C)(C)C)nc2C)c(-n2cc(-c3ccccc3)nn2)s1,?,?,-70*,.,?,.
CCCCN1CC(COCc2ccccc2)Oc2cccc(N3CCCC3)c2S1(=O)=O (centres undefined),8%,-16%,-10,.,-30%,.
O=C(CN1C(=O)c2ccccc2S1(=O)=O)Nc1cc(S(=O)(=O)N2CCOCC2)ccc1N1CCOCC1,.,-12%,.,.,-13%,.
Cc1cc(Nc2cccc([N+](=O)[O-])c2)c2ccccc2n1,?,?,-5,10%,?,-1%[46.1 µM]
Cc1cc(Br)ccc1NC(=O)C(Cc1ccccc1)NS(=O)(=O)c1ccc(Br)s1 (centres undefined),-18%,-18%,-104*,-1%[46.1 µM],-20%,3%[46.1 µM]
CC(=O)N1c2ccc(S(=O)(=O)N3CCC(C(=O)Nc4cccc(Cl)c4C)CC3)cc2CC1C (centres undefined),?,-7%,-29,-7%[46.1 µM],-16%,.
C=C1C(=O)O[C@@H]2C[C@@H](C)[C@@H]3C4OC4C(=O)[C@@]3(C)[C@@H](O)[C@H]12 (some centres undefined),?,?,-79*,.,14µM*,.
CC1=CC(O)C(O)C2(C)C1CC1OC(=O)CC3C(C)C(O)C(=O)C2C13CO (centres undefined),-28%,8.9µM*,.,-15%,6.3µM*,?
COc1ccc(CNC(=O)c2cnc3sc(N4CCC(C)CC4)nn3c2=O)c(OC)c1,-36%,-27%,5,10%[46.1 µM],-20%,.
O=C(C[N+]12CN3CN(CN(C3)C1)C2)c1ccc(Br)cc1,.,-17%,.,.,-12%,.
COC(=O)c1ccc(CN2C(=O)C(C)N(C(=O)c3c(F)cccc3F)c3ccccc32)cc1 (centres undefined),?,.,-7,.,.,.

# Screening results (PubChem BioAssay)
